# From PubChem BioAssay (EPA / NIEHS)
# A structure can be active in one record and inactive in another. Active and inactive are the calls of the source. How the source made its calls: active means hit-call score of the fitted dose curve at least 0.9, where 1 is the maximum; inactive means score below 0.9.
# Test: ATG_TAL_CIS: Attagene CIS-FACTORIAL HepG2 Assay for human TAL Basal Promoter (AID 2282966);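 further: background control endpoint measuring basal TAL promoter reporter mRNA not a specific factor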
# Details: HepG2 Attagene cis-factorial TAL promoter reporter; actives raise or lower the signal
# Procedure, shortened: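 HepG2, transient MRTU transfection, 24 h compound exposure; RNA → oligo(dT) RT → PCR → 6-FAM primer extension → HpaI digest → CE fluorescence. Bidirectional curve fit vs DMSO. Background-control readout.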
SMILES,outcome,AC50
Sc1ccccc1,inactive,
O=C(O)C(F)(F)C(F)(F)C(F)(F)C(F)(F)C(F)(F)C(F)(F)C(F)(F)C(F)(F)F,inactive,
CCC(=O)O[C@H]1CC[C@H]2[C@@H]3CCC4=CC(=O)CC[C@]4(C)[C@H]3CC[C@]12C,inactive,156 µM (active)
CC#Cc1cc(C)nc(Nc2ccccc2)n1,inactive,
CN(C)CCO,inactive,
ClC1=C(Cl)[C@]2(Cl)[C@@H]3[C@@H]4C[C@@H]([C@H]5O[C@@H]45)[C@@H]3[C@@]1(Cl)C2(Cl)Cl,inactive,
ClC(Cl)=C(c1ccc(Cl)cc1)c1ccc(Cl)cc1,inactive,
CC(C)(c1ccccc1)c1ccc(O)cc1,inactive,
CCOCCOC(C)=O,inactive,
Oc1ccc(Cl)cc1Cl,inactive,
Clc1ccc(Cl)cc1,inactive,
O=C(O)C(F)(F)C(F)(F)C(F)(F)C(F)(F)C(F)(F)C(F)(F)C(F)(F)C(F)(F)C(F)(F)F,inactive,61.9 µM (active)
O=C(N[C@H]1CN2CCC1CC2)c1cc2ccoc2cn1,inactive,
Cc1cccc([N+](=O)[O-])c1,inactive,
Cc1ccc(O)c(C)c1,inactive,
Cc1cccc(C)c1N,inactive,
c1cc2ccc3cccc4ccc(c1)c2c34,inactive,

SMILES,outcome,AC50
C1CC2OC2CC1C1CO1 (stereo unspecified),inactive,
Cc1cc2c3c(c1)C(c1ccccc1)=N[C@@H](NC(=O)c1ccncc1)C(=O)N3CC2,inactive,
NS(=O)(=O)C(F)(F)C(F)(F)C(F)(F)C(F)(F)C(F)(F)C(F)(F)C(F)(F)C(F)(F)F,inactive,
CCCCCCCCCC[N+](C)(C)CCCCCCCCCC,inactive,
CCCCCCCCOC(=O)c1ccccc1C(=O)OCCCCCCCC,inactive,
CCSC(=O)N(CC)C1CCCCC1,inactive,
CCCN(CCC)N=O,inactive,
C=CC(N)=O,inactive,
Clc1ccc(C(c2ccccc2Cl)C(Cl)(Cl)Cl)cc1 (stereo unspecified),inactive,
Nn1cnnc1,inactive,
CCC(C)(CC)c1cc(NC(=O)c2c(OC)cccc2OC)on1,inactive,
Oc1c(Cl)c(Cl)c(Cl)c(Cl)c1Cl,inactive,26.4 µM (active)
CC(C)(O)C(=O)Nc1ccc([N+](=O)[O-])c(C(F)(F)F)c1,inactive,
Cc1ccccc1CO[C@@H]1C[C@@]2(C(C)C)CC[C@]1(C)O2,inactive,
Cc1cc(O)ccc1Cl,inactive,
CC(c1ccc(O)cc1)(c1ccc(O)cc1)c1ccc(O)cc1,inactive,
